The source of these data is the supplement of paper PMC6555819.

What all share (experiment): PBM binding z-score (relative to random genomic background probes); higher = stronger binding; sequences stand for … in GC…GCGATTGACAGCGTAGAATGAAGG
The test system of assay [1] is RARb homodimer (NR concentration 270 nM). In outline:
(§1)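 On custom Agilent 4×180K arrays, double-stranded probes with 34-nt variable regions carried direct-repeat seeds, single-nucleotide variants, half-site ablations or random human genomic background. Ligand-free nuclear receptor dimers were applied for 1 h, and binding was read with antibodies against each partner (one per run). Binding z-scores come from regression-normalized fluorescence, with the random background probes as reference.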

Assay [2] deals with RARg:RXRa (NR concentration 270 nM, RXRa partner concentration 90 nM). In outline: as §1
The subject of assay [3] is RARg homodimer (NR concentration 270 nM). The method in brief: as §1
Assay [4] concerns RXRa DBDmut IVT, anti-RXR (DBD mutation: RXRa K156A/R161A, NR concentration 90 nM). The method in brief: as §1
Assay [5] concerns RXRa homodimer (NR concentration 180 nM). In outline: as §1
In assay [6] the test system is THRa:RXRa (NR concentration 90 nM, RXRa partner concentration 90 nM). The method in brief:
as §1

Assay [7] relates to THRa homodimer (NR concentration 90 nM). In outline: as §1
In assay [8] the test system is VDR homodimer (NR concentration 270 nM). In outline: as §1

As for ATCGAAAGGTCGTGTGGTGAGTATACAGAAAGGC, the PBM binding z-score in assay [1] is 2.97; in assay [2] it was 4.21; in assay [3], 3.83; in assay [4], 2.19; in assay [5] it was 4.59; in assay [6] it was 2.39. In addition, the PBM binding z-score turned out to be 0.842 in assay [7] and 2.03 in assay [8].
With TCTTCTAGGTCAACGATGGTCAGCTAATCTGCTA, the PBM binding z-score is 3.76 in assay [1]; 4.37 in assay [2]; 5.58 in assay [3]; 1.9 in assay [4]; 3.09 in assay [5]; 3.55 in assay [6]. Moreover, the PBM binding z-score amounted to 2.17 in assay [7] and 0.674 in assay [8].
Take CTACCAAGGTGCACAAGGTCGTTGATTACTATTC: the PBM binding z-score in assay [1] was 1.71; in assay [2] it was 1.29; in assay [3] it was 0.782; in assay [4], 1.8; in assay [5], 1.42; in assay [6], 2.14. The PBM binding z-score in assay [7] was determined as 1.21; in assay [8], 2.73.
With CAAACTAGGTCATGAAAGGTCAAAGTCGAATGAC, the PBM binding z-score turned out to be 5.55 in assay [1]; 7.46 in assay [2]; 7.78 in assay [3]; 2.45 in assay [4]; 7.87 in assay [5]; 5.19 in assay [6]. For the same sequence, the results for the PBM binding z-score in assay [7] and in assay [8] were 2.21 and 4.05, respectively.
As to GGAACGAGGGCAAGTTGATAGGAGAGTTTGATGG, the PBM binding z-score in assay [1] was determined as 1.61; in assay [2] it was 1.72; in assay [3], 2.08; in assay [4] it was 2.4; in assay [5], 0.681; in assay [6] it was 1.27. The PBM binding z-score was 0.249 in assay [7] and 2.23 in assay [8].
With TCTATTAGTTGAAGGGCAGCCGACGAGTCCGTTT, the PBM binding z-score in assay [1] is 0.841; in assay [2], 0.303; in assay [3] it was 0.318; in assay [4], 1.74; in assay [5], 0.258; in assay [6] it was 0.00646. The PBM binding z-score in assay [7] stood at 0.0713; in assay [8], 1.27.
For CAAACTAGGTCAAGAGGTCTAAGTCCGCTTCCCG, the PBM binding z-score in assay [1] was 3.42; in assay [2], 4.23; in assay [3] it was 4.4; in assay [4], 1.73; in assay [5], 2.76; in assay [6], 2.82. Moreover, the PBM binding z-score in assay [7] amounted to 1.1; in assay [8], 1.23.
